Screening results deposited in PubChem BioAssay by several laboratories.
Sampled rows, rich in hits. Any-hit rate of the full collection: about 4.1%.
PolyA inh – inhibitors of polyadenylation in S. cerevisiae; S. cerevisiae SKY197-pL101 polyadenylation reporter, beta-gal luminescence; efflux-impaired pdr1/pdr3 knockout yeast; score 100 = 6 SD above DMSO; hit rate 0.02% among 300,000; activity score, % at 12 µM;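 active = lowest replicate activity score at least 50, where 100 means six control SD above control mean; inconclusive = lowest score under 50 but half or more replicates reach 50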;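 also: yeast exposed to compound for 9 h at 30 °C; higher score means more reporter readthrough which indicates perturbed polyadenylation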
IDE cell inh – inhibits human insulin-degrading enzyme in HEK cells; P14735; AID 434962; hit rate 0.41% among 320,000; FAbetaB cleavage, fluorescence polarization; inhibition, % at 5.59 µM;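 active = percent inhibition above the average of all tested compounds plus 3 SD, set per screening campaign, cut at about 16% in these data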;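 also: IDE supplied by intact live HEK cells; FP after avidin binding of uncleaved biotin substrate so inhibition keeps polarization high; 0% = DMSO wells and 100% = 60 µM reference IDE inhibitor Ii1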
M18AAP inhibitor – blocks P. falciparum M18 aspartyl aminopeptidase; recombinant PfM18AAP, H-Glu-NHMec fluorogenic cleavage; hit rate 1.2% among 290,000; AID 1822; inhibition, % at 7.35 µM;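 active = inhibition above the campaign mean inhibition over all tested compounds plus 3 SD, cut at about 28% in these data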;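 also: 0% = plate median of test compound wells and 100% = 2 mM ZnCl2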
IDE act – boosts human insulin-degrading enzyme activity in HEK cells; P14735; FAbeta-B cleavage, fluorescence polarization; 0% vehicle, 100% cell-free pure enzyme wells; activation, % at 5.96 µM; hit rate 0.073% among 340,000; AID 493087;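 active = activation above the mean of all tested compounds plus 3 SD, set per screening campaign, cut at about 17% in these data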
ALR inh – human ALR oxidase inhibition via reduced H2O2 | AID 485317 | hit rate 3.8% among 290,000 | P55789 | inhibition, % (concentration not given with the values) | purified ALR, DTT oxidation, H2O2 HRP-luminol luminescence;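 active = mean replicate inhibition above about 79%, with every replicate also reaching it, limit read from the data; inconclusive = only one of the two criteria met; inactive = mean below limit and not every replicate reaching it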
Target sequence (P55789 whole entry, looked up): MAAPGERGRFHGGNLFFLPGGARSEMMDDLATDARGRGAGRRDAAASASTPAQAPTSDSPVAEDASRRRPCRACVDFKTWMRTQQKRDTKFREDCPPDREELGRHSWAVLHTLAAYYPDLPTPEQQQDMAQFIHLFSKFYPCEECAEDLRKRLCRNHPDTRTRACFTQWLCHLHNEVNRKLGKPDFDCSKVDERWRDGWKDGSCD
CaV13 FRET inh – Primary screen for inhibitors of IQ motif and Ca2+-dependent inactivation inhibitor domain binding in CACNA1D, Förster resonance energy transfer in living cells, …; hit rate 0.098% among 340,000; inhibition, % at 12.3 µM; HEK cells, CFP/YFP FRET ICDI-IQ, plate reader, 10 min; percent FRET-ratio fall versus neutral wells;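 active = mean replicate inhibition of at least 30% and at least 1% of replicates passing that level; inconclusive = only one of the two criteria is met; inactive = neither criterion is met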;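 also: 0% = median of the neutral control wells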
An asterisk follows results filed as active; ? = inconclusive; nt = no result shown.

SMILES	PolyA inh	IDE cell inh	M18AAP inhibitor	IDE act	ALR inh	CaV13 FRET inh
Cc1nc2ccc(S(=O)(=O)CCC(=O)NCc3ccc(Cl)cc3)cc2s1	nt	nt	nt	nt	nt	-10
Cc1cc(O)c(/C=N/Nc2ccc(Cl)cc2)c(=O)o1	-25	2	-2	2	98*	0
CCOCCc1c(O)nc(SCC(=O)N2CCOCC2)[nH]c1=O	17	2	-14	2	85*	-7
Fc1cccc(Cl)c1CNn1cn[nH]c1=S	14	5	19	-2	82*	-8
COCCn1c(-c2cccc([N+](=O)[O-])c2)nc2c1c(=O)[nH]c(=O)n2Cc1ccccc1	6	2	-1	-1	99*	-6
CN1C(=O)CC(NNC(=O)c2ccc(Cl)cc2)C1=O (centres undefined)	3	2	1	4	90*	-6
Cc1ccc(O)c(CNc2cccc(C)n2)c1	4	nt	1	2	nt	-11
Cc1c(S(=O)(=O)N(C)C2CCCCC2)c(=O)n(C)c(=O)n1C	5	4	nt	5	3	-4
O=S(=O)(NCCCN1CCN(c2ccccc2F)CC1)c1cccc2cccnc12	3	1	-7	5	95*	nt
C#CCn1c(=NC(=O)CSC(C)=O)sc2cc(F)ccc21	-6	0	1	-1	97*	nt
C=CCSC1=N/C(=C\C=C\c2ccco2)C(=O)S1	14	4	11	4	99*	nt
Cc1ccc(OCC(=O)Nc2cccc(O)c2)cc1C	-6	6	0	3	98*	-4
CCOc1ccc(/C=N/NC(=O)NC23CC4CC(CC(C4)C2)C3)cc1O	-9	-4	6	6	99*	-8
O=C(Nc1ccc(F)cc1)c1cccc(N2C(=O)C3C4C=CC(C5CC45)C3C2=O)c1 (centres undefined)	16	5	0	-1	-1	-5
Cn1c(=O)c2c(nc(CN3CCN(c4ccccc4)CC3)n2Cc2c(F)cccc2Cl)n(C)c1=O	-32	-6	-13	-1	97*	-4
C[C@@H]1CN([C@@H](C)CO)S(=O)(=O)c2ccc(Br)cc2O[C@@H]1CN(C)C(=O)NC1CCCCC1	nt	nt	nt	nt	nt	-7
CCCCCC/C(C)=C1/SC(=S)NC1=O	-43	16	-2	-1	11	-8
Cc1ccc([N+](=O)[O-])c2c1C(N1CC(C)OC(C)C1)C(C)(C)O2 (centres undefined)	-4	2	0	3	-10	-4
CCC(=O)OCCNc1cc(Sc2nccn2C)c2nonc2c1[N+](=O)[O-]	19	-3	-36	-5	97*	-5
O=C(O)CN1CCN(Cc2ccc(F)cc2Cl)C1=O	nt	-5	5	-1	-8	-8
COc1cc(/C=N/NC(=O)c2nc3ccccn3c2C)cc(OC)c1O	?	8	17	-1	99*	-3
Cc1noc2ncnc(Sc3ccc(Cl)cc3)c12	-26	5	-5	5	80*	1
Oc1ccc(Cl)cc1CNc1cccc2cccnc12	-34	0	31*	-3	nt	-2
O=C(Nc1ccc2c(c1)OCCO2)c1ccc(NC(=O)C2CCCO2)cc1 (centres undefined)	-3	-3	-10	-2	-5	93*
O=C1CS/C(=N\C(=O)N2c3ccccc3Sc3ccccc32)N1	-21	11	2	-1	99*	-4
SMILES	PolyA inh	IDE cell inh	M18AAP inhibitor	IDE act	ALR inh	CaV13 FRET inh
CCOC(=O)Nc1ccc2c(c1)N(CCCN(C)C)c1ccccc1CC2	6	5	1	5	99*	-4
COc1cc(/C=N/NC(=O)NC23CC4CC(CC(C4)C2)C3)ccc1O	-21	0	9	2	95*	-5
CC1CCCN(C(=O)c2ccc3ncsc3c2)C1 (centres undefined)	nt	nt	nt	2	nt	-8
Cc1ccc(CC(=O)N2CCN(c3ccc([N+](=O)[O-])cc3)CC2)cc1	6	6	3	4	50	-2
COc1cc(/C=N/N(c2ccccc2)c2ccccc2)ccc1O	-12	-8	13	7	nt	-20
CC(=O)NC(c1ccc(Cl)cc1)c1c(O)ccc2ccc(O)cc12 (centres undefined)	-5	-4	-7	6	96*	-5
CC(=O)OC[C@@H]1CN(Cc2ccccc2)C[C@H](n2cnc3c(N(C)C(C)C)ncnc32)O1	nt	nt	nt	nt	nt	45*
COc1ccc(/C=N/N2C(C)CCCC2C)cc1O (centres undefined)	1	2	-6	3	34	-3
CC1(C)Cc2cccc(OCC(=O)Nc3cccnc3Cl)c2O1	14	2	3	0	-13	nt
Cc1ccc(S(=O)(=O)n2cnc3ccccc32)cc1[N+](=O)[O-]	8	-2	-10	0	-22	-18
CC(=O)Nc1ccc(SC[C@H](C)CN2CC[C@H](O)CCC2=O)cc1	nt	0	nt	0	98*	-9
CN(C)c1ccc(CNC23CC4CC(CC(C4)C2)C3)cc1	nt	nt	0	nt	nt	nt
COC(=O)CC1SC(=O)NC1=Nc1ccc(O)cc1 (centres undefined)	-19	3	3	4	96*	-5
COc1cc(NC(=O)CN2c3ccccc3CC2C)cc(OC)c1OC (centres undefined)	?	0	-1	5	97*	-4
Cc1[nH]c2ccccc2c1SCC(=O)NC1CCCCC1	-9	3	-8	0	80*	-5
COc1ccc(C(=O)N2CCCC(Nc3ccc(C)c(C)c3)C2)cc1 (centres undefined)	-5	-1	9	4	98*	-6
Cc1noc(C)c1C(=O)Nc1cc(S(=O)(=O)N2CCCCC2)ccc1N(C)C	nt	nt	nt	1	nt	-4
C[C@H](NC(=O)c1ccccc1Cl)C(=O)OCC(=O)N1CC2(C)CC1CC(C)(C)C2 (some centres undefined)	-11	2	3	3	0	-4
COC(=O)CC1=NN(c2nc3ccccc3s2)C(=O)/C1=C/N(C)C	5	-2	1	4	96*	nt
CCc1cc(SC#N)cc(CC)c1NC(=O)CCl	1	10	-6	3	99*	-4
CCOC(=O)c1ccc2[nH]c(C)c(C)c2c1	7	2	-2	2	98*	-6
Cc1ccc(C)c(SCC(=O)Nc2ccc(S(=O)(=O)Nc3ncccn3)cc2)c1	-6	6	-3	6	nt	-1
COc1ccc2cc(C(=O)N3CCCC(Nc4ccc(F)cc4)C3)n(C)c2c1 (centres undefined)	10	7	-7	4	25	-3
Cc1ncc(CO)c(CNc2ccc(Oc3ccccc3)cc2)c1O	13	nt	3	-4	98*	-3
S=C(NC1CC2CCC1C2)N1CCN(c2cccc(Cl)c2)CC1 (centres undefined)	-10	-6	-15	3	2	2
O=C(CCCN1C(=O)CSc2ncccc21)N1CCN(Cc2ccccc2)CC1	-6	4	-5	5	67	37*
